# Most compounds without a hit are left out; they make up all but 3.3% or so of the library.
# MBD2 DNA inh = blocks human MBD2 binding to methylated DNA. inhibition, % at 4.4 µM. AID 686964. 370,000 tested, 0.31% active. TR-FRET, MBD2 binding to methylated oligonucleotide. Q9UBB5; in the data active means inhibition above about 13%
# PRMT1 inh = inhibitors of human PRMT1. Q99873. recombinant PRMT1, activity-based probe fluorescence polarization. inhibition, % at 2.79 µM. 370,000 tested, 1.3% active. AID 652257;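 active means inhibition above about 21% made by adding two undisclosed values, limit read from the data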
# PfG6PD inh = PfG6PD (Plasmodium falciparum) enzyme inhibition. PfGluPho enzyme, NADPH resazurin-diaphorase fluorescence. inhibition, % at 20 µM. 350,000 tested, 0.78% active. AID 504690;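 active means inhibition reaching at least a set limit at 20 µM in the primary screen, cut at about 59% in these data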;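 further: 0% = DMSO wells with substrate and 100% = DMSO wells lacking glucose-6-phosphate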
# M18AAP inhibitor = blocks P. falciparum M18 aspartyl aminopeptidase; recombinant PfM18AAP, H-Glu-NHMec fluorogenic cleavage; inhibition, % at 7.35 µM; 290,000 tested, 1.2% active; AID 1822;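 active means inhibition above the campaign mean inhibition over all tested compounds plus 3 SD, cut at about 28% in these data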;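 further: 0% = plate median of test compound wells and 100% = 2 mM ZnCl2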
# UHRF1 MBD2 ctr = human UHRF1 methylated DNA binding inhibitors; Q96T88; UHRF1 binding to methylated oligo, TR-FRET; inhibition, % at 4.4 µM; 370,000 tested, 0.75% active; AID 687016; in the data active means inhibition above about 21%;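 further: UHRF1 SRA domain binding a hemimethylated CpG hairpin DNA probe; 0% = median of test compound wells and 100% = reference inhibitor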
# Target sequence (Q96T88 whole entry, looked up, the tested form may be a part): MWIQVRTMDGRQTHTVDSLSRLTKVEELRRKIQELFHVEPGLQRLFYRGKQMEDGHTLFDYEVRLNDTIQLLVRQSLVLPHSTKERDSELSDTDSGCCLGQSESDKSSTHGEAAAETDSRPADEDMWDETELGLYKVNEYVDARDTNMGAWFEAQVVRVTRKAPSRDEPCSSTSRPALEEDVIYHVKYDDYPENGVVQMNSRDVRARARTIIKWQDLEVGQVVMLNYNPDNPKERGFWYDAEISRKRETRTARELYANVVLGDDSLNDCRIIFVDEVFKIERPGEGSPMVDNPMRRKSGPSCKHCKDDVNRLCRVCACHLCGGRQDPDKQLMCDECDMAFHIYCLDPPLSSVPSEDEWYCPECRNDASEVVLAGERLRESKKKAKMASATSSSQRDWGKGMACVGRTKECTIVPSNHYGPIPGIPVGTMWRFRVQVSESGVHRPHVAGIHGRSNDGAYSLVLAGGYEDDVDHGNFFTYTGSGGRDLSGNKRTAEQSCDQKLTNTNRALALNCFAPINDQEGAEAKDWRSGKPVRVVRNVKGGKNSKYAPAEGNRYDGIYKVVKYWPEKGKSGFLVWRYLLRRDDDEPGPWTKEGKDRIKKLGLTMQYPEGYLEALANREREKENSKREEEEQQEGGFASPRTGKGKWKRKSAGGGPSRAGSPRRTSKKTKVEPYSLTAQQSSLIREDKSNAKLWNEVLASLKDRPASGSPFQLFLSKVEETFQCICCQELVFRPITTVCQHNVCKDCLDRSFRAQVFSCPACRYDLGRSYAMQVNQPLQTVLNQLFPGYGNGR
# An asterisk follows results filed as active; / = no result shown.
SMILES,MBD2 DNA inh,PRMT1 inh,PfG6PD inh,M18AAP inhibitor,UHRF1 MBD2 ctr
CCN1CCN(C(=S)Nc2ccc3nc4n(c(=O)c3c2)CCCCC4)CC1,-3.9,0.2,0.7,9.2,0.4
O=C(/C=C/c1ccccc1)NC(NC(=S)Nc1cccc(Cl)c1)C(Cl)(Cl)Cl (stereo not drawn),2.9,0.3,-4.8,3.7,0.6
Cc1ccc(N2CCN(C(=S)c3ccc(-c4cccc([N+](=O)[O-])c4)o3)CC2)cc1,4.1,23.6*,30.1,30.1*,5.1
O=C(CCC1CCCN(c2ncccn2)C1)NCc1ccccc1F (stereo not drawn),3.6,-1.6,-11.2,31.6*,-4.2
CCNC(=S)NNC(=S)NCc1ccccc1,-4.2,2.8,4.2,32.3*,0.9
Cc1ccccc1NC(=O)c1cc(-c2ccco2)nc2ccccc12,-1.8,0.8,13.1,/,1.6
CCOC(=O)c1c(C)[nH]c(C=Nc2ccc(OC)cc2)c1O,-8.3,21.7*,-9.7,15.6,-7.6
O=C(COC(=O)/C=C/c1cccc(C(F)(F)F)c1)Nc1ccc(Cl)cn1,0.3,-4.8,-2.7,/,2.4
COC(=O)CSc1nnc(-c2ccoc2C)n1-c1ccc(C)cc1,13.0,4.7,-11.2,-9.4,21.9*
CCOC(=O)n1c(O)c(N=NC(N)=S)c2cc(C)ccc21,-1.3,-0.2,-11.1,13.5,1.1
CCNC(=S)N/N=C(\C)c1ccc(N2CCOCC2)cc1,2.5,-1.4,7.6,29.4*,-4.3
O=C(O)c1cccc(C(=O)O)n1,/,/,/,7.8,/
O=C(CSc1nnc(CNC(=O)c2ccc(F)cc2)o1)Nc1nccs1,-2.3,8.4,-31.4,29.9*,6.4
Cc1ccc(NC(=O)COC(=O)/C=C/c2ccco2)cc1S(=O)(=O)N(C)C,3.2,21.2*,3.5,-10.7,13.3
Cc1ccc(CNC(=O)Nc2ccc(F)cc2)n1C,-2.2,2.0,10.6,30.9*,-1.9
O=C(Cn1nnc(-c2ccc(N3CCOCC3)cc2)n1)c1ccccc1,1.1,-2.4,/,/,1.4
Cc1noc(C)c1S(=O)(=O)Nc1ccc(C(=O)NC2CCCCCC2)cc1,10.6,1.5,-9.4,0.1,20.9*
CC(=O)Oc1ccc2c(c1)C(=O)CCCCCC(=O)O2,0.9,2.3,0.4,/,-0.2
COC(=O)[C@]12C[C@H](CC(=O)NCCCCc3ccccc3)C(=O)N(Cc3cccc4ccccc34)C1=C[C@H](C(C)(C)C)O[C@@H]2C,-0.9,0.2,/,/,-4.3
Cc1cnc(NC(=O)CSc2nnc(COc3ccccc3)o2)s1,2.0,24.2*,-17.7,27.0,-0.6
CCOC(=O)N1CCN(C(=O)C2CCN(C(=O)c3ccccc3C)CC2)CC1,1.7,91.0*,117.3*,/,2.2
O=c1cc(N=Nc2ccc(Cl)cc2)[nH]c(=O)[nH]1,-0.6,7.2,7.5,69.7*,-3.9
CCOc1ccccc1N1CCN(Cc2ccc(OC)c(OC)c2)CC1,1.9,-4.0,-9.6,1.2,23.4*
COc1ccc(CCN(C(=O)c2snc(C(N)=O)c2N)C(C)C(=O)NC2CCCCC2)cc1OC (stereo not drawn),-0.7,2.5,-10.1,-2.8,-1.7
O=C(COC(=O)c1n[nH]c2ccccc12)NC(=O)NC1CCCC1,-7.5,-0.5,-0.1,-5.8,0.8
SMILES,MBD2 DNA inh,PRMT1 inh,PfG6PD inh,M18AAP inhibitor,UHRF1 MBD2 ctr
Cc1ccccc1NC(=O)CSc1nnc(-c2ccco2)c(-c2ccco2)n1,/,/,33.3,13.9,/
O=C(Nc1ccc(F)cc1)c1ccc2ncsc2c1,-0.9,9.2,1.6,10.8,1.3
Fc1cccc(CSc2ccc(-c3ccco3)nn2)c1,0.3,23.9*,9.6,-9.8,0.2
CC(C)C[C@@H](CNCC(=O)[C@H](Cc1c[nH]c2ccccc12)NC(=O)c1[nH]cnc1C(=O)N[C@H](CN)CC(C)C)NC(=O)c1nc[nH]c1C(=O)N[C@@H](CC(=O)O)C(=O)O,9.0,1.2,7.4,/,21.9*
CCCCOCC1CN(CCCC)S(=O)(=O)c2c(cccc2Sc2ccc(SC)cc2)O1 (stereo not drawn),-1.2,-3.5,/,/,8.2
O=C1/C(=C\c2ccccn2)SC(=S)N1Nc1ncc(C(F)(F)F)cc1Cl,/,/,47.6,26.5,/
COc1ccc(CN2C(=O)N3Cc4ccc(C)cc4C3CS2(=O)=O)cc1 (stereo not drawn),-1.4,5.3,/,/,-0.4
COc1ccc(C2C=C(c3ccc(Br)s3)Nc3ncnn32)cc1OC (stereo not drawn),/,/,/,36.1*,/
CCOC(=O)CCSc1cc(C)c2ccccc2n1,-4.9,3.4,9.3,6.6,-3.7
Cc1cccc(-n2nc3c(c2NC(=O)c2ccco2)CSC3)c1C,1.3,30.3*,20.6,4.4,6.2
Cc1cc(Cl)ccc1OC(C)C(=O)Nc1ccccc1N1CCOCC1 (stereo not drawn),11.8,2.3,24.6,0.9,20.9*
CCCCN(C(=O)CN1C(=O)C2CCCCC2C1=O)c1c(N)n(CCCC)c(=O)[nH]c1=O (stereo not drawn),-1.9,0.3,-4.6,/,1.1
Cc1cc(C)c(C)c(S(=O)(=O)N2CCN(c3ccc(O)cc3)CC2)c1C,2.5,9.3,38.7,26.3,2.6
COc1ccccc1N1CCN(c2nc(N)c(C#N)c(CC#N)c2C#N)CC1,-4.5,9.6,8.8,-12.0,0.0
CCC1CCCCN1C(=O)Cn1c(=O)oc2ccccc21 (stereo not drawn),-2.6,-1.1,13.6,28.7*,-3.0
CC(C)CNC(=O)OCc1cn(Cc2ccc(Cl)cc2)nn1,4.4,-0.4,/,/,0.2
CC1(C)CC(=O)C2=C(C1)OC(N)=C(C#N)C2c1ccccc1[N+](=O)[O-] (stereo not drawn),-1.2,23.3*,14.5,5.9,-6.7
CN1/C(=C/C=N/n2cnnc2)C(C)(C)c2ccccc21,0.3,-1.1,8.4,27.3,0.9
Cc1ccc(Cc2c(-c3ccco3)nc3c4ccccc4ccn23)cc1,0.7,20.2,/,/,15.4
O=C(NNc1ccc([N+](=O)[O-])cc1[N+](=O)[O-])c1ccco1,/,/,11.8,15.2,/
CCCCCC(=O)N1CC2(C)CN(C(=O)CCCCC)CC(C)(C1)C2=O,15.5*,3.5,6.3,-6.8,23.0*
Cc1ccc(S(=O)(=O)N(C)C)cc1NC(=S)Nc1cccc2ccccc12,-7.4,2.2,60.7*,-5.7,-2.3
ClC(/C=N/n1cnnc1)=C/c1ccccc1,-2.0,-1.7,-1.6,31.7*,-3.5
COC(=O)c1cc2c(c3c4ccccc4n(S(=O)(=O)c4ccc(C)cc4)c13)C(=O)N(Cc1ccccc1)C2,1.3,0.4,/,/,-3.4
